# Assay results: PubChem BioAssay AID1159580 (chemical genetic matrix, 2015)
# The campaign covered roughly 5,500 compounds. About 2,000 (36%) were called active. Another 18% or so got no clear call; they are omitted. The list shows a part of the results. Values without a mark were called inactive. Cut-off read from the data, not from the text of the source: active = normalized growth mostly below about 0.91 (no sharp cut-off); inconclusive = no clear call, values can overlap the other calls; inactive = mostly above about 0.92.
# Test: chemical genetic growth profiling, strain panel (AID 1159580);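 note: tested at 20 µM; growth read once vehicle control cultures reached saturation at 30 °C; 1 = growth at the plate median or of vehicle wells; lower values mean less growth of the strain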
# Details: S. cerevisiae deletion strains, growth OD
smiles,measurement,setting,value
CCC(c1ccc(O)cc1)C(CC)c1ccc(O)cc1 (stereo not drawn),normalized growth,"locus YAL013W, strain DEP1, stronger effect = lower value",0.998
same,normalized growth,"locus YAL021C, strain ccr4, stronger effect = lower value",0.93
same,normalized growth,"locus YAL026C, strain drs2, stronger effect = lower value",0.835 (active)
same,normalized growth,"locus YAL030W, strain snc1, stronger effect = lower value",0.918 (active)
same,normalized growth,"locus YBL061C, strain skt5, stronger effect = lower value",0.982
same,normalized growth,"locus YBR009C, strain hhf1, stronger effect = lower value",0.77 (active)
same,normalized growth,"locus YBR021W, strain FUR4, stronger effect = lower value",0.972
same,normalized growth,"locus YBR023C, strain chs3, stronger effect = lower value",0.966
same,normalized growth,"locus YBR171W, strain sec66, stronger effect = lower value",0.993
same,normalized growth,"locus YBR229C, strain ROT2, stronger effect = lower value",0.993
same,normalized growth,"locus YBR231C, strain swc5, stronger effect = lower value",0.989
same,normalized growth,"locus YBR279W, strain paf1, stronger effect = lower value",0.95
same,normalized growth,"locus YCL011C, strain gbp2, stronger effect = lower value",0.858 (active)
same,normalized growth,"locus YCL016C, strain dcc1, stronger effect = lower value",0.95
same,normalized growth,"locus YCL029C, strain bik1, stronger effect = lower value",0.987
same,normalized growth,"locus YCL061C, strain MRC1, stronger effect = lower value",0.958
same,normalized growth,"locus YCL069W, strain vba3, stronger effect = lower value",0.951
same,normalized growth,"locus YCR088W, strain abp1, stronger effect = lower value",0.974
same,normalized growth,"locus YDL005C, strain med2, stronger effect = lower value",0.92
same,normalized growth,"locus YDL035C, strain GPR1, stronger effect = lower value",0.914
same,normalized growth,"locus YDL040C, strain nat1, stronger effect = lower value",0.998
same,normalized growth,"locus YDL074C, strain BRE1, stronger effect = lower value",0.878
same,normalized growth,"locus YDL101C, strain DUN1, stronger effect = lower value",0.989
same,normalized growth,"locus YDL134C, strain PPH21, stronger effect = lower value",0.998
same,normalized growth,"locus YDL185W, strain tfp1, stronger effect = lower value",0.995
same,normalized growth,"locus YDL192W, strain arf1, stronger effect = lower value",0.969
same,normalized growth,"locus YDR001C, strain nth1, stronger effect = lower value",0.997
same,normalized growth,"locus YDR069C, strain doa4, stronger effect = lower value",0.894 (active)
same,normalized growth,"locus YDR101C, strain arx1, stronger effect = lower value",0.968
same,normalized growth,"locus YDR137W, strain rgp1, stronger effect = lower value",0.415 (active)
same,normalized growth,"locus YDR150W, strain NUM1, stronger effect = lower value",1.01
same,normalized growth,"locus YDR159W, strain sac3, stronger effect = lower value",0.723 (active)
same,normalized growth,"locus YDR162C, strain NBP2, stronger effect = lower value",0.931
same,normalized growth,"locus YDR195W, strain ref2",1.02
same,normalized growth,"locus YDR297W, strain sur2, stronger effect = lower value",0.923
same,normalized growth,"locus YDR318W, strain mcm21, stronger effect = lower value",0.944
same,normalized growth,"locus YDR334W, strain swr1, stronger effect = lower value",1.02
same,normalized growth,"locus YDR335W, strain msn5, stronger effect = lower value",0.938
same,normalized growth,"locus YDR388W, stronger effect = lower value",0.966
same,normalized growth,"locus YDR392W, strain spt3, stronger effect = lower value",0.743
same,normalized growth,"locus YDR502C, strain sam2, stronger effect = lower value",0.959
same,normalized growth,"locus YEL003W, strain gim4, stronger effect = lower value",0.891 (active)
same,normalized growth,"locus YEL037C, strain rad23, stronger effect = lower value",1
same,normalized growth,"locus YEL061C, strain CIN8 (second series), stronger effect = lower value",1
same,normalized growth,"locus YEL061C, strain CIN8, stronger effect = lower value",1
same,normalized growth,"locus YER015W, strain faa2, stronger effect = lower value",0.901 (active)
same,normalized growth,"locus YER016W, strain bim1, stronger effect = lower value",0.94
same,normalized growth,"locus YER110C, stronger effect = lower value",1.01
same,normalized growth,"locus YER111C, strain swi4, stronger effect = lower value",1
same,normalized growth,"locus YER155C, strain BEM2 (second series), stronger effect = lower value",0.942
same,normalized growth,"locus YER155C, strain BEM2, stronger effect = lower value",1.02
same,normalized growth,"locus YER167W, strain BCK2, stronger effect = lower value",0.972
same,normalized growth,"locus YFR010W, strain ubp6, stronger effect = lower value",0.957
same,normalized growth,"locus YGL078C, strain dbp3, stronger effect = lower value",0.976
same,normalized growth,"locus YGL086W, strain mad1, stronger effect = lower value",0.958
same,normalized growth,"locus YGL167C, strain pmr1, stronger effect = lower value",0.987
same,normalized growth,"locus YGL173C, strain kem1, stronger effect = lower value",0.825 (active)
same,normalized growth,"locus YGL227W, strain vid30, stronger effect = lower value",0.994
same,normalized growth,"locus YGL240W, strain doc1, stronger effect = lower value",0.863 (active)
same,normalized growth,"locus YGL248W, strain PDE1, stronger effect = lower value",0.998
same,normalized growth,"locus YGL253W, strain hxk2, stronger effect = lower value",0.953
same,normalized growth,"locus YGR078C, strain PAC10, stronger effect = lower value",0.952
same,normalized growth,"locus YGR135W, strain pre9, stronger effect = lower value",0.968
same,normalized growth,"locus YGR229C, strain SMI1, stronger effect = lower value",0.813
same,normalized growth,"locus YGR252W, strain gcn5, stronger effect = lower value",0.902
same,normalized growth,"locus YHR013C, strain ard1, stronger effect = lower value",1.21 [resistant] (active)
same,normalized growth,"locus YHR027C, strain rpn1, stronger effect = lower value",0.933
same,normalized growth,"locus YHR030C, strain SLT2, stronger effect = lower value",0.993
same,normalized growth,"locus YHR079C, strain IRE1 (second series), stronger effect = lower value",0.971
same,normalized growth,"locus YHR094C, strain hxt1, stronger effect = lower value",0.999
same,normalized growth,"locus YHR129C, strain ARP1, stronger effect = lower value",1.01
same,normalized growth,"locus YHR142W, strain chs7, stronger effect = lower value",0.911
same,normalized growth,"locus YHR200W, strain rpn10, stronger effect = lower value",0.981
same,normalized growth,"locus YIL073C, strain SPO22, stronger effect = lower value",0.951
same,normalized growth,"locus YIL125W, strain kgd1, stronger effect = lower value",0.994
same,normalized growth,"locus YIR030C, strain dcg1, stronger effect = lower value",1.01
same,normalized growth,"locus YJL092W, strain hpr5, stronger effect = lower value",0.967
same,normalized growth,"locus YJL095W, strain BCK1 (second series), stronger effect = lower value",0.799 (active)
same,normalized growth,"locus YJL095W, strain BCK1, stronger effect = lower value",0.855
same,normalized growth,"locus YJL115W, strain asf1, stronger effect = lower value",1.02
same,normalized growth,"locus YJL129C, strain trk1, stronger effect = lower value",0.675 (active)
same,normalized growth,"locus YJL134W, strain LCB3, stronger effect = lower value",0.999
same,normalized growth,"locus YJL154C, strain vps35, stronger effect = lower value",0.996
same,normalized growth,"locus YJL164C, strain tpk1, stronger effect = lower value",0.687 (active)
same,normalized growth,"locus YJL166W, strain qcr8, stronger effect = lower value",0.812 (active)
same,normalized growth,"locus YJL168C, strain set2, stronger effect = lower value",0.994
same,normalized growth,"locus YJL187C, strain SWE1 (second series), stronger effect = lower value",0.964
same,normalized growth,"locus YJR043C, strain POL32, stronger effect = lower value",0.999
